Assay results published in PubChem BioAssay (NCATS).
Inconclusive results are not listed. A call without a number means that no potency is given here. Values without a mark were called inactive. Activity calls are given as the source filed them. The call rests on the fitted dose curve; in most records, active means well fitted curve in the direction sought with a large enough effect; inconclusive means small, poorly fitted or top-dose-only effect, or another doubt; inactive means no such curve, though single readings can be large; an effect the other way counts as inactive or inconclusive.

Biological target: Rap guanine nucleotide exchange factor 3 (Homo sapiens) (UniProt O95398)
Sequence (O95398 whole entry, looked up): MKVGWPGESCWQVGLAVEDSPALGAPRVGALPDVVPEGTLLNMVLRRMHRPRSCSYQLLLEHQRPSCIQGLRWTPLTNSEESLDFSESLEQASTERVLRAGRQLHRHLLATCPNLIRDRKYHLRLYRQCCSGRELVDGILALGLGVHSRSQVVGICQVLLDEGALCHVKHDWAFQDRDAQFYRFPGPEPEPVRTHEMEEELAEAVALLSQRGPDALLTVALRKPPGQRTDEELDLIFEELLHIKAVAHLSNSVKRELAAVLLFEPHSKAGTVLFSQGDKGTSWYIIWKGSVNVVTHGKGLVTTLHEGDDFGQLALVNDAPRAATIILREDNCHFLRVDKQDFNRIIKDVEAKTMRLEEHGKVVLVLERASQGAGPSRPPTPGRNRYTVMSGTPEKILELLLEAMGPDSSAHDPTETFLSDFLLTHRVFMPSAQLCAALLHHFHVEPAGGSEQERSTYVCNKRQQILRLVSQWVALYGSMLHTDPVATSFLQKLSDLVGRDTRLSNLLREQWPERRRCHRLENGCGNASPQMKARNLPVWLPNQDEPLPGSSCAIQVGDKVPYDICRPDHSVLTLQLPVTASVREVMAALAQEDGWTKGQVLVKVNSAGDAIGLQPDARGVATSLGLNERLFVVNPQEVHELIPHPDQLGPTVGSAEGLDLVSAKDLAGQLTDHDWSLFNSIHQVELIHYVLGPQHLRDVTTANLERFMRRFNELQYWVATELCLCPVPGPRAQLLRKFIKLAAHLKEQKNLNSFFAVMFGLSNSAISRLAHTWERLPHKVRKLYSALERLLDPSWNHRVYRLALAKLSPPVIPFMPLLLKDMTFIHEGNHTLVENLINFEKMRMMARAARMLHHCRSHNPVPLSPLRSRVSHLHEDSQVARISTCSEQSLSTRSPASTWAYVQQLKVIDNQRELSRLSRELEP
Experiment: Counterscreen qHTS for antagonist of cAMP-regulated guanine nucleotide exchange factor 3 (EPAC1) (AID 1645888);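 further: fluorescence loss as bound BODIPY-GDP is released from Rap1B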
Details: Rap1B-BODIPY-GDP nucleotide exchange, fluorescence; series mostly up to 154 µM
Summary of the method: (§1)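 Measured: fluorescence of BODIPY-GDP bound to Rap1B, which falls as exchange proceeds. Conditions include 50 uM competing GDP, 5 and 30 min reads, and a later cAMP challenge for antagonist detection.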

Question: With `CC1=Nc2ccccc2/C1=C/c1sc(=N)n(-c2nccs2)c1O` as the molecule, how does the Potency read?
Answer: Its Potency is “inactive”.

Question: `Cc1ccccc1OCC(=O)Nc1ccc(C(=O)OCc2cc(=O)n3c(C)csc3n2)cc1` was tested. Which Potency did it give?
Answer: The Potency was “inactive”.

Question: How did the Potency turn out when `O=C(O)c1ccc(NS(=O)(=O)c2ccc3c(c2)C2C=CCC2C(c2ccccc2F)N3)cc1` (stereo not drawn) was run?
Answer: Its Potency is “inactive”.

Question: With `Oc1[nH]c2ccccc2c1N=Nc1ccccc1F` as the molecule, how does the Potency read?
Answer: The Potency was “inactive”.

Question: Which Potency does the source give for `COC(=O)C1=CN(c2c(C)cc(C)cc2C)C(N)=C(C#N)C1c1ccccc1` (stereo not drawn) here?
Answer: The Potency was “inactive”.

Question: How did the Potency turn out when `Cc1ccc(SCC(=O)Nc2ccccc2N2CCOCC2)cc1` was run?
Answer: The Potency was “inactive”.

Question: How did the Potency turn out when `Cc1nc(N)sc1-c1csc(Nc2ncccn2)n1` was run?
Answer: Its Potency is “inactive”.

Question: With `COc1ccc(/C=C2\SC(=S)N(CCC(=O)N3CCCCC3CCO)C2=O)cc1` (stereo not drawn) as the molecule, how does the Potency read?
Answer: Its Potency is “inactive”.

Question: For `Cc1nc(NC(=O)c2c(-c3ccccc3)c(-c3ccccc3)nn(C)c2=O)sc1C`, which Potency is on record?
Answer: Its Potency is “inactive”.

Question: `O=S(=O)(c1cccc2ccccc12)N1CCCCC1` was tested. Which Potency did it give?
Answer: The Potency was “inactive”.

Question: `COc1ccc(NC(=O)COC(=O)CCCOc2ccc(Cl)cc2Cl)cc1Cl` was tested. Which Potency did it give?
Answer: The Potency was “inactive”.

Question: For `Cc1nc2c(C(=O)NCc3ccccc3Cl)c[nH]n2c(=O)c1Cc1cccc(Cl)c1`, which Potency is on record?
Answer: Its Potency is “inactive”.

Question: With `Cc1ccc(CNC(=O)c2cccc3c2C(=O)c2ccc(N4CCCCC4)cc2S3(=O)=O)cc1` as the molecule, how does the activity change, negative = inhibition read?
Answer: The activity change, negative = inhibition was -7.83% [at 30.8 µM].

Question: With `COc1ccccc1/C=C(/C(=O)OCC(=O)Nc1ccc(N(C)C)cc1)c1ccccc1` as the molecule, how does the Potency read?
Answer: Its Potency is “inactive”.

Question: How did the Potency turn out when `COC(=O)c1ccc2nc(-c3cccc(Br)c3)c(Cc3ccccc3)n2c1` was run?
Answer: The Potency was “inactive”.

Question: Which Potency does the source give for `O=C(O)c1cccc(Cn2c(Cl)c(/C=N/NC(=O)c3cc4ccccc4cc3O)sc2=O)c1` here?
Answer: The Potency was “inactive”.

Question: `CCCN1C(=O)c2[nH]nc(-c3ccc(F)cc3)c2C1c1ccc(O)c(OCC)c1` (stereo not drawn) was tested. Which Potency did it give?
Answer: Its Potency is “inactive”.

Question: `Cn1cc(/C=C/c2cc[n+](C)cc2)c2cc(F)ccc21` was tested. Which Potency did it give?
Answer: The Potency was “inactive”.

Question: Which Potency does the source give for `Cc1ccc2c(c1)OC(=O)CC2c1ccccc1` (stereo not drawn) here?
Answer: Its Potency is “inactive”.

Question: For `CCOc1ccc(C2C3=C(CCCC3=O)Nc3ccc4ncccc4c32)cc1` (stereo not drawn), which activity change, negative = inhibition is on record?
Answer: The activity change, negative = inhibition was -12.5% [at 30.8 µM].

Question: With `Cc1cccc(Oc2ccccc2NC(=O)C2=COCCO2)c1` as the molecule, how does the Potency read?
Answer: The Potency was “inactive”.

Question: With `Cc1csc2nc(-c3cccc(NC(=O)c4cccc(F)c4)c3)cn12` as the molecule, how does the Potency read?
Answer: Its Potency is “inactive”.

Question: With `CN(Nc1cccc(Cl)c1)c1cccc(Cl)c1` as the molecule, how does the Potency read?
Answer: The Potency was “inactive”.

Question: With `Cn1cccc1/C=C1\SC(=S)N(NC(=O)c2cccc(Cl)c2)C1=O` as the molecule, how does the Potency read?
Answer: The Potency was “inactive”.

Question: How did the Potency turn out when `Clc1ccc(CSc2nnc(-c3ccccn3)n2Cc2ccco2)cc1Cl` was run?
Answer: Its Potency is “inactive”.

Question: How did the Potency turn out when `Cc1cc(N(CCO)Cc2ccccc2)n2nc(-c3ccc(C(C)(C)C)cc3)nc2n1` was run?
Answer: The Potency was “inactive”.

Question: For `CN(CC(=O)Nc1ccc(Cl)c(C(F)(F)F)c1)C(=O)c1ccc2c(c1)OCCO2`, which Potency is on record?
Answer: Its Potency is “inactive”.

Question: `COc1ccc(OC)c(NC(=O)CSc2nccn2-c2cc(C)cc(C)c2)c1` was tested. Which Potency did it give?
Answer: The Potency was “inactive”.

Question: With `COc1ccc(CNc2ncnc3onc(-c4ccc(F)cc4)c23)cc1` as the molecule, how does the Potency read?
Answer: The Potency was “inactive”.

Question: How did the Potency turn out when `CN(C)c1ccc(/C=C2\C(=N)N3N=C(CC(=O)N4CCCCC4)SC3=NC2=O)cc1` was run?
Answer: Its Potency is “inactive”.

Question: For `C/C(=N\N(Cc1ccccc1)c1ccccc1)c1cccnc1`, which Potency is on record?
Answer: The Potency was “inactive”.

Question: For `CC(C)C(NC(=O)C1CC(=O)N(Cc2ccccc2)C1)c1nc2ccccc2[nH]1` (stereo not drawn), which Potency is on record?
Answer: The Potency was “inactive”.

Question: How did the Potency turn out when `O=C1OC(Cc2ccccc2)(c2ccccc2)c2ccccc21` (stereo not drawn) was run?
Answer: Its Potency is “inactive”.

Question: Which Potency does the source give for `COc1ccc(OC)c(NC(=O)CSc2ncnc3sc(C)cc23)c1` here?
Answer: The Potency was “inactive”.

Question: With `COc1ccc(NC(=O)c2cc(-c3cc(Cl)ccc3C)n[nH]2)cn1` as the molecule, how does the Potency read?
Answer: The Potency was “inactive”.

Question: With `Cc1cccc2sc(N(Cc3cccnc3)C(=O)c3cccs3)nc12` as the molecule, how does the Potency read?
Answer: Its Potency is “inactive”.

Biological target: Rap guanine nucleotide exchange factor 3 (Homo sapiens) (UniProt O95398)
Experiment: Counterscreen qHTS for agonist of cAMP-regulated guanine nucleotide exchange factor 3 (EPAC1) (AID 1645889); further: nearly all actives have a fitted effect of over 40% in size; further: potency means the concentration at half of the fitted maximal effect
Details: EPAC1 Rap1B-BODIPY-GDP exchange, fluorescence; series mostly up to 154 µM
Summary of the method: as §1

Question: How did the Potency turn out when `CC1=Nc2ccccc2/C1=C/c1sc(=N)n(-c2nccs2)c1O` was run?
Answer: Its Potency is 56.2 µM (active).

Question: With `Cc1ccccc1OCC(=O)Nc1ccc(C(=O)OCc2cc(=O)n3c(C)csc3n2)cc1` as the molecule, how does the Potency read?
Answer: Its Potency is “inactive”.

Question: How did the Potency turn out when `Cc1ccc(C2CC2/C(=N/O)c2ccc(F)cc2)cc1` (stereo not drawn) was run?
Answer: The Potency was “inactive”.

Question: `O=C(O)c1ccc(NS(=O)(=O)c2ccc3c(c2)C2C=CCC2C(c2ccccc2F)N3)cc1` (stereo not drawn) was tested. Which Potency did it give?
Answer: The Potency was 44.7 µM (active).

Question: With `Oc1[nH]c2ccccc2c1N=Nc1ccccc1F` as the molecule, how does the Potency read?
Answer: The Potency was 11.2 µM (active).

Question: Which Potency does the source give for `Cc1ccc(SCC(=O)Nc2ccccc2N2CCOCC2)cc1` here?
Answer: Its Potency is “inactive”.

Question: For `Cc1nc(N)sc1-c1csc(Nc2ncccn2)n1`, which Potency is on record?
Answer: The Potency was “inactive”.

Question: With `COc1ccc(/C=C2\SC(=S)N(CCC(=O)N3CCCCC3CCO)C2=O)cc1` (stereo not drawn) as the molecule, how does the Potency read?
Answer: The Potency was “inactive”.

Question: `Cc1nc(NC(=O)c2c(-c3ccccc3)c(-c3ccccc3)nn(C)c2=O)sc1C` was tested. Which Potency did it give?
Answer: The Potency was “inactive”.

Question: With `O=S(=O)(c1cccc2ccccc12)N1CCCCC1` as the molecule, how does the Potency read?
Answer: The Potency was “inactive”.

Question: With `COc1ccc(NC(=O)COC(=O)CCCOc2ccc(Cl)cc2Cl)cc1Cl` as the molecule, how does the Potency read?
Answer: The Potency was “inactive”.

Question: How did the Potency turn out when `Cc1nc2c(C(=O)NCc3ccccc3Cl)c[nH]n2c(=O)c1Cc1cccc(Cl)c1` was run?
Answer: The Potency was “inactive”.

Question: How did the Potency turn out when `Cc1ccc(CNC(=O)c2cccc3c2C(=O)c2ccc(N4CCCCC4)cc2S3(=O)=O)cc1` was run?
Answer: Its Potency is 11.2 µM (active).

Question: `COc1ccccc1/C=C(/C(=O)OCC(=O)Nc1ccc(N(C)C)cc1)c1ccccc1` was tested. Which Potency did it give?
Answer: Its Potency is “inactive”.

Question: How did the Potency turn out when `CCCN1C(=O)c2[nH]nc(-c3ccc(F)cc3)c2C1c1ccc(O)c(OCC)c1` (stereo not drawn) was run?
Answer: The Potency was “inactive”.

Question: Which Potency does the source give for `Cn1cc(/C=C/c2cc[n+](C)cc2)c2cc(F)ccc21` here?
Answer: The Potency was “inactive”.

Question: Which Potency does the source give for `CC(C)(C)c1cc(NCCCn2ccnc2)n2ncc(-c3ccccc3)c2n1` here?
Answer: The Potency was “inactive”.

Question: How did the Potency turn out when `Cc1cccc(Cn2nnc3c(=O)[nH]c(C4CCCN(C(=O)c5ccc(C(C)(C)C)cc5)C4)nc32)c1` (stereo not drawn) was run?
Answer: Its Potency is “inactive”.

Question: `Cn1cccc1/C=C1\SC(=S)N(NC(=O)c2cccc(Cl)c2)C1=O` was tested. Which Potency did it give?
Answer: The Potency was “inactive”.

Question: For `Cc1cc(N(CCO)Cc2ccccc2)n2nc(-c3ccc(C(C)(C)C)cc3)nc2n1`, which Potency is on record?
Answer: Its Potency is “inactive”.

Question: Which Potency does the source give for `CN(CC(=O)Nc1ccc(Cl)c(C(F)(F)F)c1)C(=O)c1ccc2c(c1)OCCO2` here?
Answer: The Potency was “inactive”.

Question: How did the Potency turn out when `COc1ccc(OC)c(NC(=O)CSc2nccn2-c2cc(C)cc(C)c2)c1` was run?
Answer: Its Potency is “inactive”.

Question: For `CN(C)c1ccc(/C=C2\C(=N)N3N=C(CC(=O)N4CCCCC4)SC3=NC2=O)cc1`, which Potency is on record?
Answer: Its Potency is “inactive”.

Question: For `CC(C)C(NC(=O)C1CC(=O)N(Cc2ccccc2)C1)c1nc2ccccc2[nH]1` (stereo not drawn), which Potency is on record?
Answer: Its Potency is “inactive”.

Question: For `O=C1OC(Cc2ccccc2)(c2ccccc2)c2ccccc21` (stereo not drawn), which Potency is on record?
Answer: Its Potency is “inactive”.

Question: For `COc1ccc(OC)c(NC(=O)CSc2ncnc3sc(C)cc23)c1`, which Potency is on record?
Answer: Its Potency is “inactive”.

Question: Which Potency does the source give for `Cc1cccc2sc(N(Cc3cccnc3)C(=O)c3cccs3)nc12` here?
Answer: The Potency was 25.1 µM (active).
